# Bioassay records deposited in PubChem BioAssay by Sanford-Burnham Center for Chemical Genomics.
# Rows were chosen to be rich in hits. Some 4% of all compounds tested hit in one or more screens of this group.
# KKLEB tox – cytotoxicity in KKLEB CF airway cells, primary screen, cytotoxicity control for CF NF-kB inhibitor project, cell-based, uHTS, fluorescence assay plates | KKLEB CF airway cells viability, ATPlite luminescence, overnight; active compounds read low; cells stimulated with P. aeruginosa culture filtrate | hit rate 0.36% among 360,000 | activity change (cytotoxicity), % at 5 µM;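 active means corrected activity change at or below -50% at 5 µM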
# TROY NFkB inh – inhibitors of TROY-driven NF-kB signaling, primary screen, Q293 LMP1-TROYcd cells, NF-kB luciferase, uHTS. Q293 LMP1-TROYcd NF-kB luciferase reporter, 4 h. AID 1347056, 2019. hit rate 0.98% among 360,000. inhibition, % at 10 µM;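 active means compounds whose plate-normalised and pattern-corrected inhibition of the luciferase reporter signal at the single screening dose is 50% or more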
# TWEAK-Fn14 inh – inhibitors of TWEAK-Fn14 signaling, primary screen, luciferase reporter cells, uHTS | TWEAK-stimulated Fn14 reporter cells, luciferase luminescence, 8 h | AID 1159606, 2016 | hit rate 2% among 360,000 | inhibition, % at 10 µM; in the data active means inhibition above about 50%
# Peg3 prom inh-1 – Peg3 promoter-driven luciferase inhibitors, primary screen, cell-based, HeLa, luciferase luminescence. inhibition, % at 20 µM. hit rate 1.7% among 360,000. HeLa PEG-Prom luciferase reporter, overnight;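 active means inhibition of at least 50% at 20 µM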
# CF NFkB inh – inhibitors of PAF-induced NF-kB signaling, primary screen, cell-based, GFP fluorescence, uHTS; KKLEB NF-kB-GFP reporter, GFP fluorescence overnight; inhibition, % at 5 µM; hit rate 0.86% among 360,000; AID 588850, 2011;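 active means at least 50% inhibition at 5 µM, scaled per plate between neutral and stimulator controls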;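 further: PAF is a Pseudomonas aeruginosa culture filtrate used as stimulus; plate controls were PAF-stimulated DMSO wells for no effect and unstimulated DMSO wells for full effect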
# HIF-2a block – HIF-2a reporter inhibitors, primary screen, luminescence, 786-0 RCC cells. 786-0 RCC cells HIF-2a reporter, luciferase luminescence, overnight. inhibition, % at 18.8 µM. hit rate 0.72% among 360,000. AID 624352, 2012;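 active means inhibition of the luminescence signal of 40% or more relative to plate controls, in a single-dose primary screen at 18.75 µM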
# Peg3 prom inh-2 – Peg3 promoter reporter inhibitors, retest, confirmation, cell-based, HeLa, luciferase reporter, single concentration; AID 602417, 2012; inhibition, % at 20 µM; shares compounds with Peg3 prom inh-1; hit rate 84% among 1,300; HeLa PEG-Prom luciferase reporter, luminescence, overnight;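 active means at 20 µM dose, 40% or more inhibition averaged across four replicates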
# Starred values were filed as active, the others as inactive; / = not tested or not shown.
SMILES,KKLEB tox,TROY NFkB inh,TWEAK-Fn14 inh,Peg3 prom inh-1,CF NFkB inh,HIF-2a block,Peg3 prom inh-2
Cc1cccc(C)c1NC(=O)COC(=O)c1cc[n+]([O-])cc1,3.6,-8.0,5.5,12.9,-17.7,12.5,/
CCOC(=O)Cn1c2ccc(OC)cc2c2nc3ccccc3nc21,-45.5,-2.4,7.9,87.9*,25.6,16.0,33.2
CC(C)(C)c1ccc(C(=O)N/C(=C\c2ccco2)C(=O)Nc2ccccc2C(=O)O)cc1,7.5,30.6,46.0,5.2,-3.2,-114.0,/
COc1ccc(C(=O)NCc2csc(C)n2)cc1OC1CCN(C(C)=O)CC1,2.0,16.8,1.6,2.0,14.4,2.9,/
COc1ccc(C)cc1Nc1n[n+](-c2ccccc2)c(-c2ccc(N(C)C)cc2)s1,3.6,7.5,16.6,61.6*,23.1,-32.3,50.0*
O=C(O)c1ccccc1-c1ccccc1C(=O)Nc1nc2ccccc2s1,-2.5,-15.7,6.3,1.6,6.8,6.2,/
CN(C)CCCN1c2ccccc2Sc2ccc3ccccc3c21,6.5,5.6,1.8,61.3*,19.5,-13.8,97.9*
Cc1ccc2c(C(=O)N3CCN(c4ccccc4)CC3)cc(-c3cccnc3)nc2c1C,-2.2,37.0,0.5,23.4,-0.1,22.9,/
O=C(Nc1nc2ccccc2s1)c1c(F)cccc1Cl,8.9,-58.0,-11.3,-197.3,-6.3,-224.6,/
COc1ccccc1C(=O)Nc1nc2ccccc2s1,-94.9*,84.9*,104.4*,104.5*,-19.9,85.5*,94.7*
CCOC(=O)c1sc(NC(=O)CCN2C(=O)C3CCCCC3C2=O)cc1C (configuration not stated),-3.6,-2.7,-2.4,6.2,9.4,0.9,/
Oc1ccc(C23CCCC2C2(CCCC2)c2ccc(O)cc2O3)c(O)c1 (configuration not stated),1.4,42.5,24.3,51.4*,19.2,23.7,44.1*
COc1ccc(CCn2c(=N)c(C(=O)NC3CCCC3)cc3c(=O)n4cccc(C)c4nc32)cc1,-3.0,-1.3,-7.8,99.2*,-19.2,-10.1,63.7*
Cc1c(C)c2cccnc2c2ncccc12,-28.4,6.5,-36.1,56.6*,12.6,-15.0,42.8*
CC(C(=O)N1CCOCCOCCOCC1)N1C(=O)c2ccccc2C1=O (configuration not stated),-0.9,4.7,1.9,19.4,10.2,12.6,/
CN[C@H]1C[C@H]2c3[nH]c4ccc(-c5cccc(C)c5)cc4c3CCN2C[C@H]1[C@H](C)O,-14.9,9.0,11.9,89.8*,25.2,34.0,98.0*
O=S(=O)(CC(CN1CCOCC1)N1CCOCC1)c1ccccc1 (configuration not stated),11.8,2.8,0.4,-0.9,0.3,5.8,/
Cc1cc(NC(=O)COC(=O)[C@@H]2CCCN2C(=O)c2cccs2)no1,-8.5,0.6,-29.8,3.1,-6.8,5.9,/
Cc1ncn(C23CC4CC(CC(C4)C2)C3)n1,13.4,-4.1,21.0,1.9,-23.4,6.5,/
O=C(CSc1nc(SCC(=O)NCc2ccccc2)n(-c2ccccc2)n1)NCc1ccccc1,1.2,-6.6,3.1,12.4,-5.6,12.7,/
CCC1(c2ccccc2)C(=O)N(C(=O)OC(C)(C)C)N1C(=O)OC(C)(C)C (configuration not stated),1.8,-3.1,23.8,31.4,-16.9,5.0,/
CCOc1ccc2[nH]c3c(NCCO)ncnc3c2c1,-2.3,-20.8,-11.5,-38.5,21.4,-122.3,/
Cc1ccc(C(=O)Nc2ccnc(-c3cccnc3)n2)cc1,20.5,-32.9,-44.3,-113.5,-32.2,-205.3,/
O=C(/C=C/c1ccc2ccccc2n1)N1CCN(S(=O)(=O)c2ccccc2F)CC1,-23.1,-0.4,5.1,50.2*,35.8,34.7,38.8
CSc1ccc(S(=O)(=O)Nc2ccc3c4c(cccc24)CC3)cc1,2.8,24.9,13.3,30.1,-2.8,9.3,/
SMILES,KKLEB tox,TROY NFkB inh,TWEAK-Fn14 inh,Peg3 prom inh-1,CF NFkB inh,HIF-2a block,Peg3 prom inh-2
CC(C)CC(N)c1csc(Nc2ccc(C(=O)c3ccccc3)cc2)n1 (configuration not stated),-22.3,14.6,-9.5,53.0*,38.8,1.9,93.7*
CCOc1ccc2nc(NC(=O)c3cccc(-c4cc5ccccc5oc4=O)c3)sc2c1,-58.2*,-3.5,-79.1,89.0*,50.4*,-53.2,-8.8
CC1CC(C)C(=O)C(C(CC2CC(=O)NC(=O)C2)OC(=O)CC(=O)c2ccccc2)C1 (configuration not stated),-14.2,39.9,51.3*,81.1*,65.7*,27.4,82.8*
O=C(/C=C/c1ccccc1)NC(NC(=S)Nc1ccc(C(=O)O)cc1)C(Cl)(Cl)Cl (configuration not stated),-8.7,0.2,-2.9,-3.2,4.2,-4.9,/
Cc1ccc([N+](=O)[O-])cc1NC(=O)c1ccc2c(c1)OCO2,4.8,-1.9,-6.8,-1.6,4.8,-37.3,/
O=c1cc(-c2ccc(O)cc2)oc2ccc3ccccc3c12,-61.4*,87.9*,101.7*,66.9*,-261.7,72.1*,74.7*
CCN(CC)CCNc1nc2c(c(=O)[nH]c(=O)n2C)n1CCCc1ccccc1,-4.0,12.2,8.6,4.9,19.1,17.4,/
O=C1/C(=C/c2ccccc2Cl)SC(=S)N1CCCC(=O)N(CCO)c1ccccc1,2.1,63.4*,60.3*,66.7*,13.2,70.8*,90.9*
COc1cc2c(oc(=O)c3cc(C)cc(OC)c32)c2c(C3OC(C)C(O)C(C)(O)C3O)ccc(O)c12 (configuration not stated),9.4,10.6,-2.9,100.5*,22.2,57.6*,99.0*
CCN(CC)C(=O)c1sc(NC(=O)c2ccc3c(c2)OCO3)c(C(N)=O)c1C,-3.1,-44.9,-16.8,-177.1,12.9,-176.3,/
O=S(=O)(CC(CN1CCCCC1)N1CCCCC1)c1ccccc1 (configuration not stated),-16.5,32.1,16.8,67.3*,49.7,-11.1,88.1*
OCC1OC(n2ccc3c(NO)ncnc32)C(O)C1O (configuration not stated),-91.6*,45.6,81.6*,100.2*,86.4*,-8.7,97.8*
CC(C)c1[nH]nc2c1C(c1cccc(OC(=O)N3CCOCC3)c1)C(C#N)=C(N)O2 (configuration not stated),-2.9,16.9,-8.4,10.7,-0.8,9.7,/
O=C(Nc1cc(S(=O)(=O)N2CCOCC2)ccc1O)c1ccc(NS(=O)(=O)c2ccc(Cl)s2)cc1,-5.5,8.4,1.9,0.5,-6.3,25.0,/
